The values that follow come from PubChem BioAssay (NCI).

Assay [1] can be described thus: NCI Yeast Anticancer Drug Screen. Data for the rad50 strain (AID 155).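 Note: 0% = growth of vehicle-only cultures of the same strain.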 To be noted: S. cerevisiae rad50 strain growth inhibition; at 50.0 µM; active compounds read high. The method, boiled down: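 Growth of the mutant yeast was measured after compound exposure and referenced to vehicle-treated cultures.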
Assay [2] in a line: NCI Yeast Anticancer Drug Screen. Data for the mec2-1 strain (AID 157). The settings on record: S. cerevisiae mec2-1 strain, at 50.0 µM, active compounds read high. The method, boiled down:
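Yeast mec2-1 mutant treated with compound. Readout: growth inhibition vs vehicle controls.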

A short description of assay [3]: NCI Yeast Anticancer Drug Screen. Data for the sgs1 mgt1 strain (AID 161).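 Note: 0% = growth of cultures given vehicle only.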 The settings on record: S. cerevisiae sgs1 mgt1 strain, at 50.0 µM, active compounds read high. The method, boiled down:
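Mutant yeast exposed to compound; growth scored against vehicle-only wells.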

Assay [4] can be described thus: NCI Yeast Anticancer Drug Screen. Data for the cln2 rad14 strain (AID 165).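 Note: 0% = growth equal to vehicle treated cultures.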 The settings on record: S. cerevisiae cln2 rad14 strain, at 50.0 µM, active compounds read high. The method, boiled down: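 cln2 rad14 yeast strain; compound exposure; growth inhibition read vs vehicle controls.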
Assay [5] can be described thus: NCI Yeast Anticancer Drug Screen. Data for the bub3 strain (AID 167). The settings on record: S. cerevisiae bub3 mutant strain, at 50.0 µM, active compounds read high. The method, boiled down: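 Whole-cell yeast assay. The mutant strain was incubated with compounds, and growth inhibition was determined by comparison with vehicle-treated cells.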
Assay [6] is described as follows: NCI Yeast Anticancer Drug Screen. Data for the mlh1 rad18 strain (AID 175). To be noted: S. cerevisiae mlh1 rad18 strain growth inhibition; at 50.0 µM; active compounds read high. The method, boiled down: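 Yeast w/ defined DNA-repair lesions; compound exposure; growth vs vehicle controls → % inhibition.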

The structures appear in SMILES notation. About 79,000 compounds went through this panel and 15% of them were active in at least one assay; those are over-represented in the sample as a whole. Unmarked numbers belong to inactive results. Calls of active or inactive are those of the source. Cut-off read from the data, not from the text of the source: active = growth inhibition above about 70%; inactive = the rest.

For the molecule `CC(C)c1ccc2c(c1)C=C1OC(=O)[C@]3(C)CCC[C@@]2(C)C13` (some centres undefined), the growth inhibition was 35.1% in assay [1]; 21.9% in assay [2]; 54.2% in assay [3]; 40% in assay [4]; 26.4% in assay [5]; 17.1% in assay [6].

As to `Cn1ncc(=O)[nH]c1=O`, the growth inhibition in assay [1] was -15.2%; in assay [2], -5.2%; in assay [3] it was -23.4%; in assay [4], 10.1%; in assay [5], -9.85%; in assay [6] it was -10.3%.

Take `C=CC(=O)Nc1ccc(Br)cc1`: the growth inhibition in assay [1] was 2.85%; in assay [2], -9.2%; in assay [3], -4.35%; in assay [4], -6.9%; in assay [5], 8.65%; in assay [6], 2.35%.

For `CCN(CC)Cc1cc(N=Nc2ccc3c(c2)c2ccccc2n3CC)c2ccccc2c1O`, the growth inhibition in assay [1] is 20%; in assay [2] it was 10.9%; in assay [3] it was 11.2%; in assay [4], 12.6%; in assay [5], -5.5%; in assay [6], 2.25%.

As to `C/C(=N\NC(=O)c1ccncc1)c1cccc(F)c1`, the growth inhibition in assay [1] was -57%; in assay [2], -20.9%; in assay [3], -51.2%; in assay [4], -48.7%; in assay [5], -67.8%; in assay [6] it was -38%.

Consider `COC(=O)c1cc(-c2cccc3ccccc23)[nH]c(=O)c1C#N`, for which the growth inhibition in assay [1] is 8.85%; in assay [2] it was 0.35%; in assay [3], 17.6%; in assay [4], 18.7%; in assay [5] it was -6.6%; in assay [6] it was 21.9%.

As for `CCCCOC(=O)C1CCCC1=O` (centres undefined), the growth inhibition in assay [1] is -14.6%; in assay [2] it was -31.9%; in assay [3], -2.15%; in assay [4], 1.45%; in assay [5] it was -43.1%; in assay [6] it was 9.05%.

For the molecule `Oc1ccc2c(c1)CCC2`, the growth inhibition was 25% in assay [1]; -1.95% in assay [2]; -1.3% in assay [3]; 8% in assay [4]; -10.8% in assay [5]; -19.6% in assay [6].

Turning to `NNC(=O)CC(N)C(N)=O` (centres undefined), the growth inhibition was -4.1% in assay [1]; 3.5% in assay [2]; -3.25% in assay [3]; 13.3% in assay [4]; 27.4% in assay [5]; 16.5% in assay [6].

As for `CC(=O)c1ccc(C2CCC[C@H]2c2ccc(C(C)=O)cc2)cc1` (some centres undefined), the growth inhibition is 4.15% in assay [1]; -1.55% in assay [2]; 1.75% in assay [3]; -40.2% in assay [4]; 9.3% in assay [5]; -16.4% in assay [6].

Regarding `COc1ccc(C(=O)C(C(=O)C(=O)Nc2ccc(Cl)c(Cl)c2)c2ccc(OC)cc2)cc1` (centres undefined), the growth inhibition in assay [1] is -0.6%; in assay [2], 11.2%; in assay [3], -34.4%; in assay [4] it was 38.1%; in assay [5] it was 8.95%; in assay [6] it was -17.3%.

Regarding `CC(C)CSC(C)C`, the growth inhibition in assay [1] is -3.6%; in assay [2] it was -43.4%; in assay [3] it was -27.6%; in assay [4], -5.25%; in assay [5], -6.9%; in assay [6], -11.1%.

Turning to `Nc1nc2c(c(=O)[nH]1)C(c1ccc(Cl)cc1)C=C(c1ccccc1)N2` (centres undefined), the growth inhibition in assay [1] was 5.6%; in assay [2] it was 14.8%; in assay [3] it was 3.8%; in assay [4], -1.85%; in assay [5] it was -4.75%; in assay [6] it was -33.5%.

On to `Cn1c(=O)c2[nH]c(SC3CCCCC3)nc2n(C)c1=O`, for which the growth inhibition in assay [1] was 19.2%; in assay [2], 11.4%; in assay [3] it was 18.6%; in assay [4], 11.3%; in assay [5], 35.8%; in assay [6] it was 8.9%.

`COc1ccc2nc3c(Cl)cccc3c(Cl)c2c1`: the growth inhibition in assay [1] was 28.4%; in assay [2], 38.5%; in assay [3], 3.4%; in assay [4] it was 4.6%; in assay [5] it was 7.35%; in assay [6], 81.5% (active).

With `CCCCN(CCCC)S(=O)(=O)N1CCOCC1`, the growth inhibition is -12.3% in assay [1]; -10.1% in assay [2]; 3% in assay [3]; 9.1% in assay [4]; 10.4% in assay [5]; 2.75% in assay [6].

Regarding `CC(C)CCC(=O)OCC(=O)c1ccc(-c2ccccc2)cc1`, the growth inhibition was 8.55% in assay [1]; -13.1% in assay [2]; 7.25% in assay [3]; -1.45% in assay [4]; 23.9% in assay [5]; 9.1% in assay [6].

Consider `C/C([O-])=C(/c1nc(-c2ccc([N+](=O)[O-])o2)no1)[n+]1cc(C)ccc1C`, for which the growth inhibition in assay [1] was 19.3%; in assay [2], 14%; in assay [3], 18.9%; in assay [4] it was 21.3%; in assay [5], 7.55%; in assay [6], 16.1%.

With `CCOC(=O)NC(=O)c1cn(CCN2CCN(C(=O)NCCCCCCNC(=O)N3CCN(CCn4cc(C(=O)NC(=O)OCC)c(=O)[nH]c4=O)CC3)CC2)c(=O)[nH]c1=O`, the growth inhibition was -12.3% in assay [1]; 14.7% in assay [2]; -8.95% in assay [3]; -18.6% in assay [4]; -0.75% in assay [5]; -11.6% in assay [6].
